From PubChem BioAssay (Tox21)
Inconclusive results are not listed. A call without a number means that no potency is given here. Activity calls are given as the source filed them. Calls come from the whole dose curve.

Assay: p53 small molecule agonists, cell-based qHTS assay with rat liver microsomes (AID 1963578)
Details: HCT-116 p53RE-bla, beta-lactamase ratio, 16 h; series mostly up to 66 µM
Excerpt: U.S. Tox21 Program National Center for Advancing Translational Sciences [NCATS] Division of Preclinical Innovation [DPI] U.S. Environmental Protection Agency [EPA] National Institutes of Environmental Health Sciences [NIEHS] National Toxicology Program [NTP] U.S. Food and Drug Administration [FDA] Tox21 Assay Overview: p53, a tumor suppressor protein, is activated following cellular insult, including DNA damage and other cellular stresses. The activation of p53 regulates cell fate by inducing DNA repair, cell cycle arrest, apoptosis, or cellular senescence. The activation of p53, therefore, is a good indicator of DNA damage and other cellular stresses. […] The activation of the reporter gene under culture conditions can be detected by fluorescence intensity. This cell line was used to screen the Tox21 10K compound library in the condition of presence of rat liver microsomes and to identify agonists that activate the p53 signaling pathway after in vitro metabolic activation (Ooka et al., Archive of Toxicology 96:1975-1987, 2022).
Tox21 Assay Protocol Summary: The p53RE-bla cells were dispensed at 4,000cells/3ul/well in 1536-well black-clear bottom plates. After the assay plates were incubated at 37 C, 5% CO2 incubator for 5 hours, 23 nL of compounds dissolved in DMSO, positive controls or DMSO only was transferred to the assay plate. Following compound addition, 3 uL of rat liver microsomes (Molecular Toxicology, Boone, NC) at final concentration of 0.5 mg/mL and 1uL of Beta-Nicotinamide adenine dinucleotide 2-phosphate (NADPH) at final concentration of 0.5 mg/mL were transferred to the assay plate. The plates were incubated at 37 C for 16 hours. 1 uL of LiveBLAzer detection mixture was added to each well and the plates were incubated at room temperature in the dark for 2 h.

| SMILES | Potency | activation |
| --- | --- | --- |
| CC1CCCO1 (stereo not given) | inactive |  |
| CC(CC1c2ccccc2CCc2ccccc21)CN(C)C (stereo not given) | inactive |  |
| CCCCN1C=CN(C)C1 |  | 0.456% [at 13.6 µM] (inactive) |
| Cn1c(=O)c2c(ncn2CC(O)CO)n(C)c1=O (stereo not given) | inactive |  |
| CCCCN1CCCC1C(=O)Nc1c(C)cc(C)cc1C (stereo not given) | inactive |  |
| CN(C)c1ccc(C(c2ccccc2)c2ccc(N(C)C)cc2)cc1 | inactive |  |
| Cc1cc(=O)oc2cc(O)cc(O)c12 | inactive |  |
| COc1cccc(-c2ccc(/C=C\CN3CCCCCC3)cc2Cl)c1 | inactive |  |
| Cc1c(Cl)cccc1[N+](=O)[O-] | inactive |  |
| CN1C[C@H](C(=O)N[C@]2(C)O[C@@]3(O)[C@@H]4CCCN4C(=O)[C@H](Cc4ccccc4)N3C2=O)C[C@@H]2c3cccc4[nH]cc(c34)C[C@H]21 | inactive |  |
| C=CCOC(=O)/C=C\C(=O)OCC=C | inactive |  |
| CNCCC(Oc1ccccc1OC)c1ccccc1 (stereo not given) | inactive |  |
| CC1=CP(=O)(c2ccccc2)CC1 (stereo not given) | inactive |  |
| Cc1cc(Br)ccc1NC(=O)CCl | inactive |  |
| CC(C)(O)c1ccccc1CC[C@@H](SCC1(CC(=O)O)CC1)c1cccc(/C=C/c2ccc3ccc(Cl)cc3n2)c1 | inactive |  |
| OCCN(CCO)c1cccc(Cl)c1 | inactive |  |
| CN1CCN(Cc2cc(-c3ccc4[nH]c(=O)oc4c3)co2)[C@@H](c2ccc(F)cc2)C1 | inactive |  |
| ClCCl | inactive |  |
| Cc1ccc2nc(N)[nH]c(=O)c2c1Sc1ccncc1 | inactive |  |
| O=C(O)CCN(C1(C(=O)NO)CCCC1)S(=O)(=O)c1ccc(Oc2ccc(F)cc2)cc1 | inactive |  |

| SMILES | Potency | activation |
| --- | --- | --- |
| CCC=CC#N | inactive |  |
| COc1ccc(C(=O)c2ccc(OC)cc2O)c(O)c1 | inactive |  |
| CCCCS(=O)(=O)N[C@@H](Cc1ccc(OCCCCC2CCNCC2)cc1)C(=O)O | inactive |  |
| CCOC(=O)Cn1cccc1-c1nc(-c2ccc(OC)cc2)c(-c2ccc(OC)cc2)s1 | inactive |  |
| O=C(O)c1cc(Cl)cc(Cl)c1 | inactive |  |
| O=C(CCCN1CCC(O)(c2ccc(Br)cc2)CC1)c1ccc(F)cc1 | inactive |  |
| Cc1ccccc1C(=O)Nc1ccc(C(=O)N2CCCC(N(C)C)c3ccccc32)cc1 (stereo not given) | inactive |  |
| CCOC(=O)c1cnc2c(cnn2CC)c1NN=C(C)C | inactive |  |
| O=C(O)c1ccccc1C(=O)Nc1ccc(S(=O)(=O)Nc2nccs2)cc1 | inactive |  |
| O=S(=O)(O)CCO | inactive |  |
| O=C(COCCOCCOCC(=O)Nc1c(I)cc(I)c(C(=O)O)c1I)Nc1c(I)cc(I)c(C(=O)O)c1I | inactive |  |
| CCOCCn1c(C2CCN(CCc3ccc(C(C)(C)C(=O)O)cc3)CC2)nc2ccccc21 | inactive |  |
| CC(=O)OC1CCCCC1C(C)(C)C (stereo not given) | inactive |  |
| C=CC(=O)OCC[N+](C)(C)C | inactive |  |
| Cn1cnc2ncnc(N)c21 | inactive |  |
| CCOc1ccccc1O[C@H](c1ccccc1)[C@H]1CNCCO1 | inactive |  |
| COc1ccc(-c2cc(=O)c3c(O)cc(O[C@@H]4O[C@H](CO[C@@H]5O[C@@H](C)[C@H](O)[C@@H](O)[C@H]5O)[C@@H](O)[C@H](O)[C@H]4O)cc3o2)cc1O | inactive |  |
| CS(=O)(=O)c1ccc(-c2cn3ccccc3n2)cc1 | inactive |  |
| CC1=C(/C=C/C(C)=C\C=C\C(C)=C\C(=O)O)C(C)(C)CCC1 | inactive |  |
| CC1CCCCC1 | inactive |  |
